Assay outcomes (PubChem BioAssay)
Shown are actives, neighbours in structure and some others; about 6.9% of the full set was active somewhere.
NS3h inh CB: HCV NS3 helicase inhibitors, primary screen, biochemical, fluorescence polarization, ChemBridge library; Hepatitis C virus NS3 helicase; NS3h Cy5-dT15 DNA binding; inhibition, % at 100 µM; hit rate 1.6% among 16,000;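 active means inhibition above the average over every tested compound plus 3 SD, cut at about 40% in these data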
Cy5 interf NS3h: Cy5 fluorescence quenchers or enhancers, artefact control for HCV NS3 helicase inhibitor project, biochemical, ChemBridge library, Cy5 readout; fluorescence interference ratio at 100 µM; Cy5-dT15 DNA with NS3h, fluorescence interference; actives lie on both sides; signal over control mean, under 1 quenches; AID 720488, 2013; hit rate 6% among 16,000;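 active means compound fluorescence over control fluorescence at most 0.8, a quencher, or at least a set upper limit, an enhancer; inactive means ratio between 0.8 and the set upper limit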
HCV NS3h conf: HCV NS3 helicase inhibitors, retest, confirmation, biochemical, fluorescence polarization, ChemBridge library; shares compounds with NS3h inh CB; NS3h binding to Cy5-dT15 DNA; inhibition, % at 100 µM; hit rate 20% among 240;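 active means percent inhibition of 50% or more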
SSB-DNA FP CB: E. coli SSB-DNA binding inhibitors, counter-screen for HCV NS3 helicase inhibitor project, biochemical, fluorescence polarization, selected ChemBridge compounds | shares compounds with NS3h inh CB | E. coli SSB binding Cy5-dT15 | inhibition, % at 100 µM | hit rate 40% among 240 | AID 720486, 2013;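 active means inhibition of at least 50%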;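 further: displacers lower Cy5 polarization so higher inhibition means more SSB displaced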
Target sequence (P0AGE0 whole entry, looked up): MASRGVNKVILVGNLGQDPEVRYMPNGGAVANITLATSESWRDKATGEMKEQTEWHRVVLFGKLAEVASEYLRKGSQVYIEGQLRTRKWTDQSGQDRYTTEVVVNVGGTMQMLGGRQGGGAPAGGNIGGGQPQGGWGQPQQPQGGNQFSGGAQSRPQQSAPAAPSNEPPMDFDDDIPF
Cy5 SSB fluor CB: Cy5 fluorescence interference with SSB-bound oligo, artefact control for HCV NS3 helicase inhibitor project, biochemical, E. coli SSB, selected ChemBridge compounds. shares compounds with NS3h inh CB. Cy5-dT15/E. coli SSB fluorescence interference; actives lie on both sides. fluorescence interference ratio at 100 µM. hit rate 8% among 240. AID 720487, 2013;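 active means fluorescence interference ratio at or above 1.2, signal boosting, or at or below 0.8, signal quenching; inactive means ratio between 0.8 and 1.2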
Cy5 fluor confirm: Cy5-DNA-NS3h complex fluorescence interference, confirmation, artefact control for HCV NS3 helicase inhibitor project, biochemical, ChemBridge library | shares compounds with NS3h inh CB | Cy5-dT15 DNA/NS3h fluorescence interference counterscreen | fluorescence interference ratio at 100 µM, hits read low | hit rate 44% among 240;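 active means fluorescence interference ratio at or below 0.8 quencher or at or above a set limitenhancer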
Numbers stand for hits; 0 = inactive.

SMILES	NS3h inh CB	Cy5 interf NS3h	others
COc1ccc(C=C2C(=O)NC(=O)NC2=O)cc1OCc1ccc(Cl)cc1Cl	0	0.611
Cc1cccc(C)c1N1CCN(c2c(C)cccc2C)CC1	0	0
CN(C)c1ccc(C=C2C(=O)NC(=S)N(c3ccccc3F)C2=O)cc1	0	0
CCCCOC(=O)COc1cc(C)cc2oc(=O)c3c(c12)CCC3	54	0	HCV NS3h conf=0;SSB-DNA FP CB=0;Cy5 SSB fluor CB=0;Cy5 fluor confirm=0
O=C(CF)NC(Nc1ccc(Br)cc1)C(Cl)(Cl)Cl (centres undefined)	0	0
COC(=O)c1ccc(-c2ccc(C=C3C(=O)NC(=S)NC3=O)o2)cc1	0	0
O=P(Oc1ccccc1)(Oc1ccccc1)OC1CCS(=O)(=O)C1 (centres undefined)	0	0
O=C1NC(=O)N(c2ccc(Cl)cc2)C(=O)/C1=C/c1ccccc1	0	0
COc1ccc(CN2CCN(Cc3ccc(Br)cc3)CC2)cc1Br	0	0
Cc1ccc(C=C2C(=O)NC(=O)NC2=O)cc1[N+](=O)[O-]	0	0
Cc1nc2ccccc2c(=O)n1-c1ccc([N+](=O)[O-])cc1	0	0
